Experimental data reported in PubChem BioAssay AID2315 (National Center for Advancing Translational Sciences (NCATS), 2010).
About 27,000 (9.3%) of roughly 290,000 compounds were called active. The list comes from a sample in which actives are over-represented; it also holds similar structures and randomly drawn compounds. Unmarked numbers belong to inactive results. Rule as the data show it: active = inhibition mostly above about 28% (no sharp cut-off); inactive = mostly below about 43%.

Assay: A qHTS for Small Molecule Inhibitors of Shiga Toxin; also: 0% is about no effect
Settings: Vero cells, Shiga toxin protein synthesis inhibition reporter; at 38.7 µM, hits give high values

First: COc1ccc(NC(=O)C2CCN(S(=O)(=O)c3ccc4[nH]c(=O)oc4c3)CC2)c(OC)c1
Second: COc1ccc2oc(=O)c(C(=O)N3CCCc4ccccc43)cc2c1
The inhibition of the first is higher: -2.15% for the first, -5.55% for the second.

First: Cn1c(Nc2ccccc2)cc(=O)n(C)c1=O
Second: Cc1ccc(NS(=O)(=O)c2cn(C)c(=O)n(C)c2=O)c(C)c1
The inhibition of the first is lower: -6% for the first, 3.31% for the second.

Compared with CN(C)S(=O)(=O)c1ccc(C(=O)NCCN=C2NS(=O)(=O)c3ccccc32)cc1, Nc1ccc(C(=O)Nc2ccccc2N)cc1 is higher in inhibition: -13.8% for the first, 46.6% for the second.

Going from Cc1[nH]n(-c2cccc(Cl)c2)c(=O)c1-c1ccc(Cl)cc1 to O=c1c(-c2ccccc2Cl)c[nH]n1-c1ccccc1, the inhibition falls from 34.8% to 9.18%.

Compared with COc1ccc(CNC(=O)Cc2ccc(-c3ccccc3)cc2)cc1OC, COc1ccc(C(=O)OCC(=O)NCCCc2ccccc2)cc1OC is lower in inhibition: -1.2% for the first, -3.51% for the second.

Compared with Cc1cc(=O)[nH]c2nnnn12, Cc1cc(=O)[nH]c(SCc2cccc(F)c2)n1 is lower in inhibition: -3.63% for the first, -4.74% for the second.

O=C(/C=C/c1ccco1)NC(=S)Nc1ccccc1Br and NS(=O)(=O)c1cccc(NC(=O)COC(=O)/C=C/c2ccco2)c1 are the same in inhibition: 26.6% for the first, 26.6% for the second.

First: COc1ccc(/C=C/C(=O)NC(=S)N2CCCC(C(N)=O)C2)cc1 (stereo not drawn)
Second: COc1ccccc1/C=C/C(=O)NC1CC2CCC1C2 (stereo not drawn)
The inhibition of the first is higher: 12.4% for the first, 12.2% for the second.

Compared with COc1ccccc1C(=O)Nc1cccc(C(=O)N2CCOCC2)c1, COc1ccccc1C(=O)N/C(=C/c1ccco1)C(=O)Nc1ccc(C(=O)O)cc1 is higher in inhibition: -11.1% for the first, -2.72% for the second.

Compared with CCCn1c(C2CCCN2c2nc(-c3ccc(C)cc3)cs2)nc2cc(Cl)c(N3CCCCC3)cc21 (stereo not drawn), Cc1cnc(C)c(N2CCN(C(=O)C3CCC(=O)N(CCc4cccc(F)c4)C3)CC2)n1 (stereo not drawn) is lower in inhibition: 26.1% for the first, 0.443% for the second.

Compared with CCOc1ccc(Br)cc1S(=O)(=O)Nc1ccc(C(=O)OC(C)C(=O)N(C)c2ccccc2)cc1 (stereo not drawn), CN(c1ccccc1)S(=O)(=O)c1ccc(NC(=O)COc2ccccc2)cc1 is lower in inhibition: -0.904% for the first, -5.47% for the second.

Compared with CCOC(=O)c1c(-c2ccccc2)oc2cc(Br)c(O)c(C=O)c12, CCOC(=O)c1c(-c2ccccc2)oc2ccc(OCC(N)=O)cc12 is lower in inhibition: 3% for the first, -3.18% for the second.

Compared with Nc1cc(N)nc(SCc2ccc(Cl)cc2)n1, Cc1cc(Cl)ccc1OCCCC(=O)Nc1cccc(-n2cnnn2)c1 is lower in inhibition: 17.1% for the first, -13.8% for the second.

Going from CN(CC(=O)Nc1ccccc1C(F)(F)F)C(=O)Cc1ccccc1F to Cc1cccc(OCCC(=O)Nc2ccccc2C(N)=O)c1, the inhibition falls from 16.3% to 5.43%.

First: COc1cc(C)c(C)cc1S(=O)(=O)N1CCCc2ccccc21
Second: Cc1ccc(NC(=O)CN2CCc3ccccc3C2)cc1C
The inhibition of the first is lower: 16.5% for the first, 17% for the second.

Compared with COc1ccc(CCC(C)N2CCc3ccccc3C2)cc1 (stereo not drawn), COc1ccc(Oc2c(Cl)cnn(-c3ccccc3)c2=O)cc1 is lower in inhibition: -6.15% for the first, -10.6% for the second.

First: CN(c1ccccc1)S(=O)(=O)c1cc(C(=O)Nc2nc3ccccc3[nH]2)ccc1Cl
Second: O=C(Cc1cccs1)Nc1cccc(-c2nc3ccccc3[nH]2)c1
The inhibition of the first is higher: 55.5% for the first, 3.19% for the second.

First: CC(C)Oc1ccc(/C=C(\NC(=O)/C=C/c2ccco2)C(=O)NCCc2nc3ccccc3[nH]2)cc1
Second: CCc1ccnc(NC(=O)Nc2ccc(OCc3ccccc3)cc2)c1
The inhibition of the first is lower: 14.2% for the first, 17.6% for the second.

First: CCOC(=O)c1c(NC(=O)/C=C/c2ccco2)sc(C)c1C
Second: Cc1ccc(N2NC(=O)/C(=C/C=C/c3ccco3)C2=O)cc1C
The inhibition of the first is lower: -12.1% for the first, 20.9% for the second.

First: COc1ccc(Br)cc1C1C2C=CCC(C)C2C(=O)N1Cc1ccccc1 (stereo not drawn)
Second: CCOC(=O)C1=C(CCc2ccccc2)NC(=O)NC1c1ccc2ccccc2c1 (stereo not drawn)
The inhibition of the first is lower: 2.19% for the first, 2.87% for the second.

Going from NC(=O)C1CCN(C(=O)c2ccc3c(=O)n(Cc4cccc(Br)c4)c(=S)[nH]c3c2)CC1 to CCOCCCN(C)C1CCN(C(=O)c2oc3ccccc3c2NC(=O)COc2cccc(C)c2)CC1, the inhibition falls from 0.712% to -8.02%.

Going from CCN1C(=S)N[C@@H](c2cccc(C(F)(F)F)c2)C(C(=O)OC)=C1C to O=C(Nc1cccc2cccnc12)C(F)(F)F, the inhibition rises from -10.1% to -8.11%.

Compared with COC(=O)C1(C)CC1(c1ccccc1)c1ccccc1 (stereo not drawn), CC(Oc1ccccc1)C(=O)Nc1c2c(nn1-c1ccccc1)CS(=O)C2 (stereo not drawn) is higher in inhibition: -7.31% for the first, -1.03% for the second.

First: O=CN1CCN(C(=O)c2ccc3c(c2)OCO3)CC1
Second: O=CN1CCN(C(=O)c2ccc(Br)o2)CC1
The inhibition of the first is lower: 2.8% for the first, 17.4% for the second.

Going from COCCNc1nc(N)c([N+](=O)[O-])c(N2CCCCCC2)n1 to O=C(COc1ccccc1Cl)N1CCCCCCC1, the inhibition rises from 6.83% to 36.9%.

Going from Cc1ccc(NC2CCCN(C(=O)CCC3(C)CC3)C2)cc1C (stereo not drawn) to O=C(CN1CCOC1=O)N1CCCC(Nc2ccc(F)c(F)c2)C1 (stereo not drawn), the inhibition rises from -22.1% to 13.5%.

First: CCOC(=O)Cc1ncccc1C(=O)Nc1ccc(OC)cc1
Second: COc1ccc(S(=O)(=O)Nc2cccc3cccnc23)c(N)c1
The inhibition of the first is higher: 6.55% for the first, -26.8% for the second.

Going from O=C(Nc1ccccc1Cl)Nn1cnnc1 to CCCOC(=O)Nc1ccccc1C(N)=O, the inhibition falls from 14.1% to -12.3%.

Compared with N#Cc1ccc(C(=O)Nc2cccc3cccnc23)c(F)c1, O=C(Nc1cccc2cccnc12)c1cccc(N2C(=O)CCC2=O)c1 is higher in inhibition: -0.419% for the first, 30.9% for the second.

First: NS(=O)(=O)c1ccc(CCNS(=O)(=O)c2cccc3cccnc23)cc1
Second: COC(=O)Cc1ccc(N(Cc2ccccc2F)S(=O)(=O)c2ccc(Br)cc2)cc1
The inhibition of the first is lower: -5.83% for the first, 9.28% for the second.

First: COc1ccc(-c2cc(=O)oc3cc(OC(C)C(=O)Nc4ccc(CN5CCOCC5)cc4)ccc23)cc1 (stereo not drawn)
Second: COc1ccc(-c2nnc(SC(=O)N3c4ccccc4Sc4ccccc43)o2)cc1
The inhibition of the first is lower: -3.54% for the first, 18.6% for the second.

First: COc1cc2c(cc1OC)C(C(=O)Nc1cc(C)c(OC)c(C)c1)CC(=O)N2 (stereo not drawn)
Second: COc1ccc(C(=O)NC(C)Cn2nc(C)cc2C)cc1OC1CCN(C(C)=O)CC1 (stereo not drawn)
The inhibition of the first is higher: 7.56% for the first, -5.64% for the second.

Going from CC1CCC(NC(=O)C2c3ccccc3C(=O)N2Cc2ccc3c(c2)OCO3)CC1 (stereo not drawn) to O=C(O)CCCN1C(=O)C2C3c4ccccc4C(c4ccccc43)[C@@H]2C1=O (stereo partly drawn), the inhibition falls from 15.2% to -10.8%.

Going from Cc1ccc(C(=O)NC2CC(C)(C)NC(C)(C)C2)c(C)c1 to Cc1ccc(N=Cc2c(O)cc(C)oc2=O)c(C)c1, the inhibition rises from -6.82% to -1.09%.

Going from COc1ccc(OC)c(C(O)c2nc3ccccc3n2C)c1 (stereo not drawn) to Cc1ccc(F)c(NC(=O)CCOc2ccccc2C)c1, the inhibition rises from -12.2% to 2.89%.

First: COC(=O)CSc1nnc(-c2cccnc2)o1
Second: Cc1cccc(OCC(=O)NCCCNC(=O)c2ccccn2)c1
The inhibition of the first is higher: 8.44% for the first, -11.4% for the second.

Going from CC(=O)c1ccc(N2CCN(C(=O)CCNC(=O)Cn3ccc4ccccc4c3=O)CC2)cc1 to CC(=O)Nc1ccc(C(=O)N(C2=NC(C)CS2)c2ccc(Cl)cc2)cc1 (stereo not drawn), the inhibition rises from 26.7% to 32.9%.

Compared with N#Cc1cc([N+](=O)[O-])ccc1NCC1CCCO1 (stereo not drawn), CC(C)N1CCc2c(sc(NC(=O)Cc3ccccc3)c2C#N)C1 is higher in inhibition: -5.89% for the first, 2.11% for the second.

Going from O=C(CCc1ccccc1)NNc1ccc(F)cc1 to Cc1cccc(OCC(=O)Nc2ccc(C(=O)O)cc2NC(=O)COc2cccc(C)c2)c1, the inhibition falls from -4.35% to -5.8%.

For O=c1c(-c2cccc(Cl)c2)c[nH]n1-c1ccccc1, the inhibition was 77.1% (active).
For O=C(/C=C/c1ccco1)NC(=S)N1CCCCC1, the inhibition was 47.5% (active).
For COc1ccccc1/C=C/C(=O)NC(=S)N1CCOCC1, the inhibition was 106% (active).
For Nc1cc(N)nc(SCc2cccc(F)c2)n1, the inhibition was 62.3% (active).
With COc1ccc(-n2ncc3c(N4CCCc5ccccc54)ncnc32)cc1 the inhibition was 113% (active).
With COc1ccc(-n2ncc3c(N4CCc5ccccc54)ncnc32)cc1 the inhibition was 105% (active).
For O=C(/C=C/c1ccco1)Nc1cccc(-c2nc3ccccc3[nH]2)c1, the inhibition was 157% (active).
In the case of O=C(Nc1cccc(-c2nc3ccccc3[nH]2)c1)c1ccc(C(=O)Nc2cccc(-c3nc4ccccc4[nH]3)c2)cc1, the inhibition is reported as 62.5% (active).
With Cc1ccc(-n2nc3ccc(NC(=O)/C=C/c4ccco4)cc3n2)cc1C the inhibition was 63.8% (active).
In the case of CN1C(=O)/C(=C/C=C2\SCCN2C)OC1=S, the inhibition is reported as 70.4% (active).
With O=C(Nc1ccccc1Cl)Nc1cccc2cccnc12 the inhibition was 40.9% (active).
With COc1ccc(NC(=O)Nc2cccc3cccnc23)cc1 the inhibition was 79.2% (active).
In the case of O=C(Nc1cccc2cccnc12)c1cccc(Cl)c1, the inhibition is reported as 87.7% (active).
In the case of Cc1ccc2c(c1)NCC(C(=O)NC1CCC(C)CC1)O2 (stereo not drawn), the inhibition is reported as 64.8% (active).
With COc1ccc(-c2nnc(SCc3cccnc3)o2)cc1 the inhibition was 48.5% (active).
With CCc1ccc2c(c1)C1(NN=C(c3ccccc3)S1)C(=O)N2 (stereo not drawn) the inhibition was 105% (active).
For Cc1cc(O)c(C(=O)/C=C/c2c(F)c(F)c(F)c(F)c2F)c(=O)o1, the inhibition was 68.6% (active).
With Cc1cccc(OCC(=O)Nc2ccccc2F)c1 the inhibition was 74.7% (active).
In the case of COc1cccc(OCC(=O)Nc2ccccc2C(N)=O)c1, the inhibition is reported as 75.1% (active).
In the case of Cc1ccc(F)c(NC(=O)CCc2ccccc2)c1, the inhibition is reported as 70.1% (active).
